Activity calls are given as the source filed them.
Experiments:
Albumin (Bos taurus) = Albumin (Bos taurus) (UniProt P02769); assay: compounds binding labelled BSA control protein – biochemical, small-molecule microarray, Alexa647 label, 635/667 nm fluorescence, artefact control for SMM control protein annotation, profiling panel (AID 1118); conditions: BSA-A647 binding, fluorescence 635 nm, higher = more signal;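 also: score merges 667 nm emission intensity and signal-to-noise per printed compound spot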
[1] = probe aXIP binding to arrayed compounds – biochemical, NeuroSMM set, 635/667 nm fluorescence, primary screen (AID 1119); conditions: small-molecule microarray, higher = more signal, called active from +8 up or from −8 down;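 also: probe is the protein aXip251-270 applied at 1 µg/mL to compound-printed slides; binding of probe to printed compounds measured as 667 nm fluorescence plus signal to noise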
[2] = probe aNOTCH3 binding on compound microarray – biochemical, small-molecule microarray, 635/667 nm fluorescence, primary screen (AID 1120); conditions: higher = more signal;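 also: probe is a biotin-tagged antibody raised against NOTCH3 rather than NOTCH3 protein; score merges spot fluorescence near 667 nm with spot signal to noise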
[3] = probe aNOTCH2 binding on compound microarray – biochemical, small-molecule microarray, 635/667 nm fluorescence, primary screen (AID 1121); conditions: higher = more signal;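 also: score merges feature fluorescence read at 667 nm with its signal to noise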
[4] = target: Carbonic anhydrase 2 (Homo sapiens) (UniProt P00918); assay: compounds binding carbonic anhydrase 2 – biochemical, small-molecule microarray, Alexa647-labelled CAII, profiling panel (AID 1122); conditions: CAII-A647 binding fluorescence, higher = more signal
[5] = COS7 lysate on small-molecule microarray, probe aHis, 635 nm (AID 1123); conditions: COS7 cell lysate, fluorescence, higher = more signal;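 also: z-score combines 667nm fluorescence intensity with signal-to-noise per printed compound spot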
[6] = probe aLAP1 signal on lysate-treated microarray – cell lysate, small-molecule microarray, COS7 lysate, primary screen (AID 1124); conditions: probe aLAP1, fluorescence, higher = more signal;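 also: lysate comes from COS7 cells expressing LAP1 and is applied at 0.3 µg/mL; score merges spot fluorescence near 667 nm with signal-to-noise over triplicate slides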
Sam68 (KHDRBS1) = assay: compounds binding KHDRBS1 protein – biochemical, small-molecule microarray, 635 nm fluorescence, primary screen (AID 1125); conditions: higher = more signal;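 also: score merges 667 nm channel intensity with signal to noise over triplicate slides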
[7] = test system: Chordin-like protein 2 (CHRDL2); assay: compounds binding chordin-like 2 – biochemical, small-molecule microarray, 635 nm fluorescence, primary screen (AID 1126); conditions: fluorescence 635 nm, higher = more signal;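 also: printed compound slides probed with Chrdl2 protein at 4 µg/mL for 1 h at 4 C; score merges 667 nm emission intensity with signal to noise over three replicate slides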
[8] = target: Concanavalin-A (Canavalia ensiformis) (UniProt P02866); assay: compounds binding concanavalin A lectin – biochemical, small-molecule microarray, Alexa647 label, 635 nm, artefact control for SMM control protein annotation, primary screen (AID 1127); conditions: ConA-A647 binding fluorescence, higher = more signal;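 also: z combines 667 nm emission intensity with signal-to-noise across three replicate slides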
Concanavalin-A (Canavalia ensiformis), sequence (P02866 whole entry, looked up): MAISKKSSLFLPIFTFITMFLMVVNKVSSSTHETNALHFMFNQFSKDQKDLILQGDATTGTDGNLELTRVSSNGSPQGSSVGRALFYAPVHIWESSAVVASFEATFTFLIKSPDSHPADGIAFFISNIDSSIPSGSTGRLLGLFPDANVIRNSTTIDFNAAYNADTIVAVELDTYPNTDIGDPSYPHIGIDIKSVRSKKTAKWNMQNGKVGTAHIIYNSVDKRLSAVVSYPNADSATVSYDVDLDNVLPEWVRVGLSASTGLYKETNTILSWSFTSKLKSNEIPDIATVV

Albumin (Bos taurus), sequence (P02769 whole entry, looked up): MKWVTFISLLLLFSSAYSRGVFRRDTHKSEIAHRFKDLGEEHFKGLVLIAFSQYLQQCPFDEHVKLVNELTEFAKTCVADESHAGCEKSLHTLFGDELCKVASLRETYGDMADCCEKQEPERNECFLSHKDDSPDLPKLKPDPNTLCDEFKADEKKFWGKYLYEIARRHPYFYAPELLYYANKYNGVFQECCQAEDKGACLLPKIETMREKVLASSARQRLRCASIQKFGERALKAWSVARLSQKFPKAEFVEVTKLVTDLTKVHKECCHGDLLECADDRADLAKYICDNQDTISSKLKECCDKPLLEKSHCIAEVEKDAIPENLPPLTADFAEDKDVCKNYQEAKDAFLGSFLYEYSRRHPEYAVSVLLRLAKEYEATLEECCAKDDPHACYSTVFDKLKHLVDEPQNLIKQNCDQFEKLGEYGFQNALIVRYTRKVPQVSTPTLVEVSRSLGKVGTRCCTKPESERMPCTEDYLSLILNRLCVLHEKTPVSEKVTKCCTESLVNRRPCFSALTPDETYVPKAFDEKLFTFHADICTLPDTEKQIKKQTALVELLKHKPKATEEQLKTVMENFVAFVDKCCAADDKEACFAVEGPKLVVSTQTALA

| SMILES | composite z-score (Albumin (Bos taurus)) | composite Z-score [1] | composite z-score [2] | composite z-score [3] | composite z-score [4] | composite z-score [5] | composite z-score [6] | composite z-score (Sam68 (KHDRBS1)) | composite z-score [7] | composite z-score [8] |
| --- | --- | --- | --- | --- | --- | --- | --- | --- | --- | --- |
| CC(C)C(CO)N1C(=O)[C@@H]2[C@H]3C(=O)OCC=C[C@H]3OC23C=CCN(CCN2CCOCC2)C(=O)[C@@H]13 (stereo not given in full) | -0.36 | -0.0157 (inactive) | -0.125 | -0.164 | -0.111 | -0.332 | -0.0765 | 0.0784 | 0.446 | 0.166 |
| CCCNC(=O)[C@@]1(Sc2ccc(C)cc2)CC(=O)N(Cc2ccccc2)[C@@H]1c1ccc(CO)cc1I | -0.793 | -0.163 (inactive) | 0.147 | -0.115 | 0.405 | 0.644 | 1.01 | 0.827 | 0.678 | 0.082 |
| CCCC[C@H]1OB(O)C[C@H]2C1=C(COc1ccccc1)Cn1c(=O)n(-c3ccccc3)c(=O)n12 | 0.196 | 0.131 (inactive) | 0.0705 | -0.114 | 0.247 | 1.1 | 0.0367 | 1.14 | 0.357 | 0.501 |
| CCOC(=O)C[C@H]1[C@H](OC(=O)c2ccccc2-c2ccccc2)[C@@H](NC(=O)c2ccccc2)c2cc(OCCCO)ccc2N1C(=O)Cc1ccc(OC)cc1 | -0.261 | -0.0282 (inactive) | -0.0055 | 0.669 | -0.0956 | 0.428 | 0.368 | -0.0802 | 0.0666 | 0.588 |
| Cc1ccc(S[C@]2(C(=O)NCCN3CCOCC3)CC(=O)N(C3Cc4ccccc4C3)[C@@H]2c2ccc(CO)cc2)cc1 | 0.0022 | 0.39 (inactive) | -0.159 | -0.0745 | 0.66 | 2.08 | 0.0297 | 0.151 | -0.373 | 0.152 |
| CC(C)NC(=O)[C@@]1(Cc2ccccc2I)c2ccccc2C(=O)N(Cc2ccccc2C(F)(F)F)[C@H]1c1ccc(CO)cc1 | 0.263 | 0.0307 (inactive) | 0.059 | 0.0509 | 0.71 | 1.47 | 0.896 | 0.63 | 0.107 | 0.548 |
| COCCOC(=O)N1C(=O)[C@@]2(c3cc(C#CCC(C(=O)OC)C(=O)OC)ccc31)[C@H](c1ccc(OCCO)cc1)N1[C@H](c3ccccc3)[C@H](c3ccccc3)OC(=O)[C@H]1[C@@H]2C(N)=O | 0.84 | 0.674 (inactive) | -0.0077 | 0.0264 | 0.57 | 2.82 | 1.02 | 1.29 | 0.474 | 1.15 |
| COCCOC(=O)N1C(=O)[C@@]2(c3cc(C#CCCO)ccc31)[C@H](C(=O)N1CCc3cc(OC)c(OC)cc3C1)[C@H]1C(=O)O[C@H](c3ccccc3)[C@H](c3ccccc3)N1[C@@H]2c1ccc(OCCO)cc1 | 0.455 | 0.552 (inactive) | 0.19 | -0.147 | 0.476 | 1.54 | 0.765 | 1.3 | 0.956 | 1.09 |
| O=c1c2ccc(Br)cc2nc(-c2ccccc2)n1Cc1cccc(O)c1 | 0.757 | 0.906 (inactive) | 0.103 | 0.138 | 0.711 | 1.46 | 1.3 | 0.772 | 0.182 | 0.988 |
| O=C(O)[C@]1(CCS(=O)(=O)c2ccccc2)N=C(c2ccc(OCCCO)cc2)O[C@@H]1c1ccccc1 | 0.815 | 0.207 (inactive) | 0.196 | 0.197 | 0.858 | 2.59 | 0.341 | 0.541 | -0.0616 | -0.251 |
| CCC[C@@H]1C[C@@]1(CCC)[C@@H](NC(=O)c1ccco1)c1ccc(Cl)cc1 | -0.638 | -0.392 (inactive) | -0.173 | -0.0324 | -0.464 | -0.241 | -0.0117 | -1.48 | -0.493 | -0.517 |
| O=C(Nc1cc(Br)ccc1C(=O)NCc1cccc(O)c1)c1ccccc1 | 0.8 | -0.0662 (inactive) | 0.151 | -0.0901 | 0.62 | 0.891 | 0.808 | 0.778 | 0.279 | 1.18 |
| CC(C)(C)N1CC=CC23O[C@@H]4C=CCCOC(=O)C4[C@H]2C(=O)N(CCCO)[C@@H]3C1=O (stereo not given in full) | -2.01 | 0.494 (inactive) | -0.222 | -0.177 | 0.405 | -0.552 | -0.0817 | -1.76 | -0.487 | -3.17 |
| C=CCN1C(=O)[C@@]2(O[C@@H](CCO)[C@H]([Si](C)(C)c3ccc(OC)cc3)[C@H]2C)c2cc(NC(=O)[C@H](C)O)ccc21 | 0.489 | 0.0001 (inactive) | -0.0343 | -0.126 | 0.63 | 1.68 | 0.231 | 1.31 | -0.0585 | 0.584 |
| COc1cccc(C[C@H]2C[C@@H](CO[Si](C(C)C)(C(C)C)C(C)C)N3C(=O)[C@]4(C(C)=O)O[C@]23[C@H]2C(=O)N(C)C(=O)[C@H]24)c1 | 0.614 | -0.12 (inactive) | -0.0647 | -0.148 | -0.0064 | 0.0217 | -0.274 | 1.14 | 0.403 | 0.98 |
| C=C(CCCC)/C(=C/C[C@@H](OC(=O)c1ccncc1)c1ccccc1OCCO)c1cc(C(=O)OC)ccc1OC | 0.865 | -0.0662 (inactive) | 0.125 | -0.0317 | 0.616 | 1.28 | 0.902 | 1.25 | -0.0027 | -0.251 |
| CC1(C)[C@@H]2CC(C(O)C3C=CC4C(=O)N(c5ccccc5)C(=O)C4N3Nc3ccccc3F)=C[C@@H]1C2 (stereo not given in full) | 0.844 | 0.0252 (inactive) | 0.272 | -0.229 | 0.571 | 2.66 | 0.405 | 1.29 | 0.0364 | 1.09 |
| O=C1c2ccccc2[C@](Cc2ccccc2I)(C(=O)NC2CC2)[C@H](c2ccc(CO)cc2)N1Cc1ccccc1Cl | 0.0646 | -0.057 (inactive) | 0.265 | 0.0563 | 0.574 | 1.93 | 0.696 | 1.31 | 0.0424 | 0.997 |
| CO[C@H]1O[C@H](CO)[C@@H](OC(=O)c2ccc(Br)cc2)[C@@H]2OC(=O)[C@H](Cc3cccc(Br)c3)C/C=C/C[C@@H](Cc3cccc(Br)c3)C(=O)O[C@@H]12 | 0.695 | 0.528 (inactive) | 0.119 | -0.0486 | 0.439 | 0.806 | 0.72 | 1.18 | 0.511 | 0.583 |
| NC(=O)NCC#Cc1ccc2c(c1)[C@]1(C(=O)N2)[C@H](c2ccc(O)cc2)N2[C@H](c3ccccc3)[C@H](c3ccccc3)OC(=O)[C@H]2[C@@H]1C(N)=O | -0.624 | 0.251 (inactive) | -0.279 | 0.104 | 0.263 | 0.409 | -0.0995 | -0.144 | -0.162 | -0.608 |
| COC(=O)C(CC#Cc1ccc2c(c1)[C@]1(C(=O)N2)[C@H](C(=O)N2CCc3cc(OC)c(OC)cc3C2)[C@H]2C(=O)O[C@H](c3ccccc3)[C@H](c3ccccc3)N2[C@@H]1c1ccc(OCCO)cc1)C(=O)OC | 0.438 | -0.715 (inactive) | 0.239 | -0.0664 | 0.413 | 2.17 | 0.969 | 1.31 | 0.506 | 0.942 |
| [N-]=[N+]=NCc1ccccc1[C@H]1OC(c2ccc(OCCCO)cc2)=N[C@@]1(Cc1ccccc1)C(N)=O | 0.883 | -0.379 (inactive) | 0.391 | 0.0029 | 0.589 | 2.29 | 0.112 | 1.29 | -0.797 | 1.19 |
| C=C(COC)C(=O)CC[C@H](OC(=O)c1ccccc1-c1ccccc1C(=O)O)c1ccc(CO)o1 | -0.701 | 0.403 (inactive) | -0.203 | -0.14 | 0.365 | -0.264 | 0.134 | 0.807 | 0.55 | 0.332 |
| C=C[C@@H](O)[C@H]1CC(c2ccccc2)=NO1 | -0.596 | 0.303 (inactive) | -0.1 | -0.084 | -0.0997 | -0.322 | -0.156 | -0.542 | 0.647 | 0.334 |
| COC(=O)C(CC#Cc1ccc2c(c1)[C@]1(C(=O)N2)[C@H](c2ccc(OCCO)cc2)N2[C@H](c3ccccc3)[C@H](c3ccccc3)OC(=O)[C@H]2[C@@H]1C(=O)O)C(=O)OC | 0.803 | 0.419 (inactive) | 0.328 | 0.224 | 0.724 | 1.37 | 0.26 | 1.28 | 0.368 | 1.15 |
| COCCOC(=O)N1C(=O)[C@@]2(c3cc(C#CCCO)ccc31)[C@H](C(=O)NC[C@H](O)c1ccccc1)[C@H]1C(=O)O[C@H](c3ccccc3)[C@H](c3ccccc3)N1[C@@H]2c1ccccc1OCCO | -0.919 | 0.427 (inactive) | 0.252 | 0.177 | 0.0771 | 1.33 | 1.32 | 1.3 | 0.969 | 1.09 |
| CN1C(=O)C2C=CC(C(O)COCc3ccccc3)N(Nc3ccccc3)C2C1=O (stereo not given) | 0.898 | -0.0217 (inactive) | 0.348 | -0.127 | 0.81 | 1.44 | -0.0468 | 0.616 | -0.142 | 0.479 |
| COCCOC(=O)N1C(=O)[C@@]2(c3cc(C#Cc4ccc(OC)cc4)ccc31)[C@H](C(=O)N1CCc3cc(OC)c(OC)cc3C1)[C@H]1C(=O)O[C@H](c3ccccc3)[C@H](c3ccccc3)N1[C@@H]2c1ccc(OCCO)cc1 | -0.121 | -0.527 (inactive) | 0.0271 | -0.149 | 0.22 | -0.0346 | 0.0459 | 1.23 | 0.598 | 1.09 |

Reference: PubChem BioAssay
